# The source made the active and inactive calls. A call without a number means that no potency is given here. The call rests on the fitted dose curve; in most records, active means well fitted inhibition curve with a large enough effect; inconclusive means small, poorly fitted or top-dose-only effect; inactive means no such curve, though single readings can be large or run the other way.
# Test: qHTS assay for measurement of the activity of small molecule inhibitors on Zika virus induced Caspase-3 activity in human astrocytoma cells (AID 1224859)
# Settings: SNB-19 ZIKV-induced caspase-3/7, luminescence, 6 h; series mostly up to 45.7 µM
# Description: National Center for Advancing Translational Sciences [NCATS]
# Johns Hopkins University School of Medicine
# Increase in the Caspase-3 activity indicates an activation of apoptosis cell death pathway caused by Zika virus infection in certain types of neuronal cells including human neural progenitor cells (hNPCs), astrocytes, and astrocytoma cell line (SNB-19). This cell-based caspase-3 activity assay measures the increased caspase-3 activity in the astrocytoma cell line (SNB-19) after a 6-hour Zika virus infection with a luminescence readout. A decrease in the luminescence signal in this assay by small molecule treatment indicates an inhibitory effect of that small molecule on the Zika virus induced caspase-3 activity that may correlate with its effect on reduction of Zika virus caused cell death.
# The medium for SNB-19 cells is composed of RPMI 1640 (ATCC, Cat.# 30-2001), 10% fetal bovine serum (FBS) (GE healthcare Life Sciences, Cat.# SH30071.03), and 1% Pen/Strep (Gibco, Cat.# 15140-122). A Caspase-Glo 3/7 assay kit (catalog number G8092; Promega, Madison, WI) was used to detect caspase-3 activity induced by Zika virus infection in human cells. The reagent mixture was reconstituted as described in the protocol from the manufacturer. Polystyrene tissue culture treated and PDL coated white plates were obtained from Greiner Bio-One (Monroe, NC). Cells were seeded in 384- or 1536-well assay plates and cultured at 37 C with 5% CO2 for 16 to 20 hours. The typical cell seeding density in the 1536-well plate assay is 250 cells/well in 3ul medium for SNB-19 cells in tissue culture treated plates. Compounds were added to cells and incubated for one hour before addition of ZIKV solution to cells (2 FFU/cell). After incubation at 37 C with 5% CO2 for 6 hours, the reagent mixture of Caspase-Glo 3/7 assay kit was added to each well, followed by incubation at room temperature for 30 minutes. The luminescence intensity of the assay plates was measured using a ViewLux plate reader (PerkinElmer). Data were normalized by using the cell-containing wells without ZIKV as a negative control (0% induction of caspase 3/7 activity) and wells containing ZIKV infected cells (Caspase-3 activity induced) as a positive control (100% induction of caspase 3 activity). The percentage inhibitions of the increased Caspase-3 activity by small molecule inhibitors were then calculated.
# Potency means the concentration at half of the fitted maximal effect.
row,Compound,Potency
1,O=C(c1cncc(Br)c1)N1CCC(N2CCCC2)CC1,inactive
2,COc1cc(C(C)C)c2c(c1)S(=O)(=O)N(COc1cc(=O)n3cccc(OCCN4CCCCC4)c3n1)C2=O,inactive
3,COCCn1c2c([n+](Cc3cnccn3)c1C)C(=O)c1ccccc1C2=O,1320 nM (active)
4,CC(C)Nc1cc(C(F)(F)F)cc2nc(NC(=O)c3cccnc3)nn12,inactive
5,Cc1ccc(C(=O)Nc2ccc(CN3CCN(C)CC3)c(C(F)(F)F)c2)cc1C#Cc1cnc2cccnn12,inactive
6,CCC[C@H](NC(=O)C(C#N)=Cc1cccc(Br)n1)c1ccccc1,inactive
7,Cc1cnc(Nc2ccc(F)cc2Cl)nc1-c1c[nH]c(C(=O)N[C@H](CO)c2cccc(Cl)c2)c1,inactive
8,COc1cc(Nc2ncc(F)c(Nc3ccc4c(n3)N(COP(=O)(O)O)C(=O)C(C)(C)O4)n2)cc(OC)c1OC,inactive
9,COc1cc(-c2nn(C3CCC(N4CCN(C(C)=O)CC4)CC3)c3ncnc(N)c23)ccc1NC(=O)c1cc2ccccc2n1C (stereo not given),inactive
10,CNC(=O)c1c(F)cccc1Nc1nc(Nc2cc3c(cc2OC)CCN3C(=O)CN(C)C)nc2[nH]ccc12,inactive
11,Cc1nc2ccc(CN(C)c3ccc(C(=O)N[C@@H](CCC(=O)O)C(=O)O)s3)cc2c(=O)[nH]1,inactive
12,CCc1cc2c(cc1N1CCC(N3CCOCC3)CC1)C(C)(C)c1[nH]c3cc(C#N)ccc3c1C2=O,inactive
13,CCCNC(=O)Nc1ccc(Oc2ncnc3cc(OC)c(OC)cc23)cc1Cl,inactive
14,COc1ccc(CC2SC(=O)NC2=O)cc1C(=O)NCc1ccc(C(F)(F)F)cc1 (stereo not given),inactive
15,Nc1cc(C(F)(F)F)c(-c2cc(N3CCOCC3)nc(N3CCOCC3)n2)cn1,inactive
16,O=C(Cc1ccc(-c2ccc(OCCN3CCOCC3)cc2)cn1)NCc1ccccc1,inactive
17,CCNC(=O)Nc1ccc2ncc(Nc3ccc(C)cc3)nc2n1,inactive
18,Cc1ccc(S(=O)(=O)Nc2cc(Cl)ccc2C(=O)Nc2nc(-c3ccccc3)cs2)cc1,inactive
19,CN1CCN(c2ccc3nc(-c4c(N)c5c(F)cccc5[nH]c4=O)[nH]c3c2)CC1,inactive
20,CC1(C)OC2=C(C(=O)c3ccccc3C2=O)[C@H](NCc2ccccc2)[C@H]1O,inactive

row,Compound,Potency
1,Cc1cc(Nc2cc(N3CCN(C)CC3)nc(Sc3ccc(NC(=O)C4CC4)cc3)n2)n[nH]1,inactive
2,Nc1ncnc2c1c(-c1cnc3[nH]ccc3c1)nn2C1CCCC1,inactive
3,COc1cc2c(Oc3ccc(NC(=O)C4(C(=O)Nc5ccc(F)cc5)CC4)cc3F)ccnc2cc1OCCCN1CCOCC1,inactive
4,CN1c2cc(O)c(N=NC(N)=O)cc2CC1S(=O)(=O)O (stereo not given),inactive
5,COc1cc2c(cc1-c1c(C)noc1C)ncc1[nH]c(=O)n([C@H](C)c3ccccn3)c12,inactive
6,CCCCc1nc2cc(C=CC(=O)NO)ccc2n1CCN(CC)CC,inactive
7,CC(C)c1cc(C(=O)N2Cc3ccc(CN4CCN(C)CC4)cc3C2)c(O)cc1O,inactive
8,N#CCNC(=O)c1ccc(-c2ccnc(Nc3ccc(N4CCOCC4)cc3)n2)cc1,inactive
9,COc1cc2ncn(-c3cc(OCc4ccccc4C(F)(F)F)c(C(N)=O)s3)c2cc1OC,inactive
10,CC1(C)CCC(c2ccc(Cl)cc2)=C(CN2CCN(c3ccc(C(=O)NS(=O)(=O)c4ccc(N[C@H](CCN5CCOCC5)CSc5ccccc5)c(S(=O)(=O)C(F)(F)F)c4)cc3)CC2)C1,inactive
11,COC(=O)[C@]12CCC(C)(C)C[C@@H]1[C@@H]1C(=O)C=C3[C@@]4(C)C=C(C#N)C(=O)C(C)(C)[C@@H]4CC[C@@]3(C)[C@]1(C)CC2,inactive
12,CN1CCC(CNc2ccc3ncc(-c4cccc(OC(F)(F)F)c4)n3n2)CC1,inactive
13,C[C@@H](Oc1cc(-n2cnc3ccc(CN4CCN(C)CC4)cc32)sc1C(N)=O)c1ccccc1C(F)(F)F,inactive
14,Nc1nc(NCCNc2ncc(-n3ccnc3)c(-c3ccc(Cl)cc3Cl)n2)ccc1[N+](=O)[O-],inactive
15,CNC(=O)c1ccccc1Nc1nc(Nc2ccc(N3CCOCC3)cc2OC)ncc1Cl,inactive
16,O=C(c1ccc(Nc2nccc(-c3cc4ccccc4s3)n2)cc1)N1CCC(N2CCCC2)CC1,inactive
17,C[C@H]1C[C@@H]2[C@@H]([C@@H](O)C[C@@]3(C)[C@H]2CC[C@]3(O)C(=O)CO)[C@@]2(C)C=CC(=O)C=C12,inactive
18,CCCn1c(=O)c2[nH]c(-c3cnn(Cc4cccc(C(F)(F)F)c4)c3)nc2n(CC)c1=O,inactive
19,NCC(=O)Nc1ccc(-n2nc(C(F)(F)F)cc2-c2ccc3c(ccc4ccccc43)c2)cc1,inactive
20,CC(C)(O)CCc1ccc(OCc2cc(-c3cccc(OC(F)F)c3)c3ncccc3c2)cc1,inactive

# From PubChem BioAssay (NCATS)
